Measured values as given in PubChem BioAssay AID1259240 (Keith Lab, Institute of Cancer Science, University of …, 2017).
Calls of active or inactive are those of the source. Cut-off read from the data, not from the text of the source: active = fold change mostly below about -2 (no sharp cut-off); inactive = mostly above about -1.8.

experiment: TERT promoter activity modulators, primary screen, cell-based, luciferase reporter, human (AID 1259240); details: A2780 TERT promoter luciferase reporter, 16 h; at 20 µM, fold versus average of vehicle-only wells

Fold change, inactive:
O=C(Cn1ncc2c3ccccc3n(Cc3ccccc3)c2c1=O)N1CCCC1 -1.21
COc1ccc(NC(=O)c2cnccn2)cc1F -1.32
O=C(CCSCCc1ccccn1)Nc1nccs1 1.07
CC(=O)c1ccc(N2CCN(C(=O)CCCc3nnc4n5nc(C)nc5c5ccccc5n34)CC2)cc1 -1.6
Cc1ccn(CN2CCN(Cn3ccc(C)n3)C2=S)n1 1.29
O=C(Cn1ncc2c3ccccc3n(Cc3cccc(Cl)c3)c2c1=O)NCc1cccnc1 -1.25
COc1ccc(C2C3C(=O)N(C(C)C)C(=O)C3ON2c2ccc(Cl)cc2)cc1 (stereo not given) -1.62
O=C(CSc1nnc(Cc2cc(=O)[nH]c(=O)[nH]2)n1-c1ccc(Cl)cc1)c1ccccc1 -1.09
Cc1cc(NS(=O)(=O)c2ccc(NC(=O)[C@@H]3CCCC[C@@H]3C(=O)O)cc2)no1 -1.94
Cc1nc(SCC(=O)N2CCCC2)c2c(=O)n(C)c(=O)n(C)c2n1 1.5
CCCc1cc(C(=O)Nc2c(C)n(C)n(-c3ccccc3)c2=O)no1 -1.12
COc1ccc(Nc2c(-c3c[nH]c4ccccc34)nc3cnccn23)cc1 -1.09
O=C(Cn1c(=O)oc2cc(S(=O)(=O)N3CCc4ccccc43)ccc21)NC1CCCC1 -1.1
CC(C)CC(NS(=O)(=O)c1ccc2c(c1)oc(=O)n2C)C(=O)N1CCn2c1nc1ccccc12 (stereo not given) -1.61

outcome, inactive:
CCOc1ccc(-n2c(O)c(C3=c4cc(Br)ccc4=NC3=O)[nH]c2=S)cc1
